# Reference: PubChem BioAssay (NCATS)
# Inconclusive results are not listed. A number with no mark means an inactive call. Calls of active or inactive are those of the source. The call rests on the fitted dose curve; in most records, active means well fitted inhibition curve with a large enough effect; inconclusive means small, poorly fitted or top-dose-only effect; inactive means no such curve, though single readings can be large or run the other way.
# Assay: Primary qHTS for inhibitors of nuclear receptor binding SET domain protein 2 (NSD2) in an RCH-ACV wild type WT cells (2C) (AID 1645877); further: nearly all actives have a fitted effect of over 70% in size
# Settings: RCH-ACV (leukaemia line) NSD2 WT (2C) viability, CellTiter-Glo, 72 h; series mostly up to 44.9 µM; activity change, negative = cell killing: at the top concentration
# On the % scale 0 is the no-effect control and ±100 the full control effect.
SMILES,outcome,"activity change, negative = cell killing"
COc1ccc2c(c1)N1C(=O)C[C@@]34C=CC[N@+]5([O-])CC[C@H]2[C@H](CC3)[C@@]145,inactive,–
CC(C)C1CCC(C(=O)N[C@@H](Cc2ccccc2)C(=O)O)CC1 (stereo partly specified),–,-3.9%
O=C(/C=C/c1ccc(O)cc1)O[C@H]1[C@H](OC2CCCCC2O)O[C@H](CO)[C@@H](O)[C@@H]1O (stereo partly specified),–,-9.89% [at 17.3 µM]
C[C@@H]1O[C@@H](O[C@H]2[C@@H]3C=CO[C@@H](O[C@@H]4O[C@H](CO)[C@@H](O)[C@H](O)[C@H]4O)[C@@H]3[C@@]3(CO)O[C@@H]23)[C@H](O)[C@H](OC(=O)/C=C/c2ccc(O)cc2)[C@H]1OC(=O)/C=C/c1ccc(O)cc1,–,0.962% [at 17.3 µM]
C=C(C(=O)O)[C@@H]1CC[C@H](C)[C@@H]2CC(=O)C(C)=C2C1,–,-18.4%
C=C1[C@@H]2CC[C@@]3(C)[C@H](c4ccoc4)OC(=O)C[C@]13O[C@H]1CC(=O)C(C)(C)[C@H](C(O)C(=O)OC)[C@]12C (stereo partly specified),–,3.69% [at 17.3 µM]
CC(C)(O)c1ccc2c(c1)C(=O)C[C@H]1[C@](C)(C(=O)O)CCC[C@]21C,inactive,–
Cc1ccc(C)c(NC(=O)CNS(=O)(=O)c2ccc3[nH]c(=O)oc3c2)c1,–,-14.3%
CC1C2=CC(=O)OC2(O)CC2C1C(OC(=O)c1ccccc1)C(OC(=O)c1ccccc1)C1(O)C2(C)CCC(O)C1(C)C(=O)O (stereo unspecified),–,-19.7% [at 17.3 µM]
COc1c(O[C@@H]2O[C@H](CO)[C@@H](O)[C@H](O)[C@H]2O)c(CCC(=O)O)cc2ccoc12,–,-10.2%
CC1(C)CC[C@]2(C(=O)O[C@@H]3O[C@H](CO)[C@@H](O)[C@H](O)[C@H]3O)CC[C@]3(C)C(=CCC4[C@@]5(C)C[C@@H](O)[C@H](O)[C@@](C)(CO)C5[C@H](O)C[C@]43C)C2[C@@H]1O (stereo partly specified),–,-9.31% [at 17.3 µM]
